This is part of a sample that, as a whole, favours compounds with a hit. Of some 83,000 tested, about 20% had one in any assay.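 Plates (96-well) were seeded with cells, treated with compound at one concentration, and incubated for 48 hours before percent growth was determined.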 Values without a mark were called inactive. The source made the active and inactive calls. The calls were made as follows: active = growth percent below 10; inactive = the rest.

In the test the test system is NCI-H322M lung. Nature of the test: NCI-60 one-dose screen, 48 h (100 = growth as untreated, 0 = no growth, -100 = all killed). Conditions: 10 µM unless noted.
As to `Clc1cccc(Nc2ncnc3ccc(-c4cnc5[nH]ccc5c4)cc23)c1`, the growth was 18.7%.
With `Nc1cc(C(=O)NC[C@H]2CN(c3ccc(N4CCC(C(=O)O)CC4)cc3)C(=O)O2)ccc1Cl`, the growth is 107%.
To `N#CSCC1CC(O)(c2ccccc2)CC(c2ccc(F)cc2)O1` (stereo not given) belongs 50.9%; to `CCOC(=O)c1ccc2c(c1)nc(-c1ccccc1)n2C1CCCCC1`, 83.1%; to `Cc1cn(-c2cc(NC(=O)c3cncc(C#Cc4cnc(N)c5ncccc45)c3)cc(C(F)(F)F)c2)cn1`, 83.4%.
Consider `CCN(CC)Cc1cc(C=C2C(=O)NC(=S)NC2=O)cc(OC)c1O`, for which the growth is 103%.
The value for `COc1cc(/C=C/C(=O)c2ccc(F)cc2)ccc1OCCCCOc1ccc(/C=C/C(=O)c2c(C)nc3ccccc3c2C)cc1OC` was 103%; that for `O=C1/C(=C/c2cccc(F)c2)CN(C(=O)C(Cl)Cl)C/C1=C\c1cccc(F)c1` was -44.1% (active).
The value for `N#Cc1ccc(O)c(C2=NCC(c3ccccc3)O2)c1` (stereo not given) was 55.9%; that for `N=C(N)c1ccc(-c2ccc(-c3ccccc3)o2)cc1` was -37.8% (active); that for `COC12C=C/C(=C(/C(=O)OCc3ccncc3)C(=O)CCCCCCCCC3(OC)C=C/C(=C(/C(=O)OCc4ccncc4)C(=O)CCCCCCCC1)O3)O2` was -63.2% (active).
The value for `COC(=O)/C=C1/SC(=Nc2cccc(OC)c2)N(CCc2c[nH]c3ccc(O)cc23)C1=O` was 95.2%; that for `Cn1ccnc1C(=O)/C=C/c1ccc(CC(=O)Nc2cc(C(F)(F)F)cc(C(F)(F)F)c2)cc1` was 73.2%.
As to `CS(=O)(=O)Nc1cc(-c2ccc3ncnc(Nc4ccc5c(cnn5Cc5ccc(F)cc5)c4)c3c2)cnc1Cl`, the growth was 60.7%.
Regarding `CCSc1nc2scc(C)c2c(=O)[nH]1`, the growth was 104%.
The value for `Fc1cccc(Oc2ccc(Nc3ncnc4ccc(OCCCN5CCOCC5)cc34)cc2Cl)c1` was 37.7%; that for `O=C(Nc1cccc2ccccc12)NC1CC1` was 111%; that for `Clc1ccc2c(NC3CCC(N4CCOCC4)CC3)ccnc2c1` (stereo not given) was 101%.
To `Cc1cc(N2CCN(CCNc3ccnc4cc(Cl)ccc34)CC2)nc(N2CCOCC2)n1` belongs 74.9%.
The value for `c1cnc2c(-c3nc4ccc5[nH]ncc5c4c4c3CCCC4)c[nH]c2c1` was 21.3%; that for `O=C(O)c1ccc(-n2cc(/C=N/Nc3ccccc3)c(-c3ccc(F)cc3F)n2)cc1` was 62.1%.
Regarding `C=C(CBr)[C@@H]1CC[C@]2(C(=O)O)CC[C@]3(C)[C@H](CC[C@@H]4[C@@]5(C)CCC(=O)C(C)(C)[C@@H]5CC[C@]43C)[C@@H]12`, the growth is 92.2%.
For `O=C(CSC(=S)n1cnnc1)NC(=O)c1ccccc1`, the growth was 103%.
To `CC(C)(C)CC(C)(C)NC(=O)Nc1ncccc1OCc1ccccc1` belongs 86.3%.
The value for `Oc1ccc(Cl)cc1/C=N\NC(=S)N/N=C/c1cc(Cl)ccc1O` was 34.4%; that for `CCc1ncnc2c1ccn2C(C)c1ccc(OC)c(F)c1` (stereo not given) was 79.7%; that for `C/C(=N\O)c1ccc(Cl)cc1` was 123%.
Regarding `CN(C)CCNC(=O)c1cc2c3cc(Cl)ccc3[nH]c2c2ncccc12`, the growth is 31.4%.
As for `O=C(/C=C/c1ccco1)Nc1ncc(Cc2cccc(C(F)(F)F)c2)s1`, the growth was 30.4%.
To `Cc1cc(S(=O)(=O)/N=C(\N)n2nc(C)c(C)c2C)c(SCc2ccccc2)cc1Cl` belongs 86.2%; to `CN(c1cc2ncc(=O)[nH]c2cc1NC(N)=NCc1ccc(Cl)cc1)C1CCCCC1`, 84.5%.
The value for `COc1cc(-c2nc3sccn3c2-c2ccnc(NCCNS(=O)(=O)c3ccccc3)n2)ccc1F` was 67.7%; that for `O=C(Nc1cccc(-c2ccc(N3CCOCC3)nn2)c1)Nc1cccc(C(F)(F)F)c1` was 89.6%; that for `COCCNC(=O)Nc1ccc2nc(-c3cccs3)c(-c3cccs3)nc2c1` was 98.6%.
The value for `O=C1/C=C/[C@@H](O)[C@@H]2C[C@@H](O)C[C@H]2/C=C/CCC[C@H](CCc2ccccc2)O1` was 35.9%; that for `CC(=O)Oc1ccc(/C(=C(\C)c2ccc(Cl)cc2)c2ccc(OCCN3CCCCC3)cc2)cc1` was 84.7%; that for `N#Cc1nc(-c2ccc(F)cc2)oc1S(=O)(=O)N1CCOCC1` was 102%.
Regarding `C#CCNC(=O)[C@H](CC)[C@H]1CC[C@H](C)[C@H]([C@@H](C)[C@H](O)[C@H](C)C(=O)[C@H](CC)C2O[C@]3(C=CC(=O)[C@]4(CC[C@@](C)([C@H]5CC[C@](O)(CC)[C@H](C)O5)O4)O3)[C@H](C)C[C@@H]2C)O1` (stereo not given in full), the growth is 53.8%.
Consider `COc1ccc(CNc2c3ccccc3nc3ccccc23)cc1`, for which the growth is 47.1%.
The value for `Clc1cc(Cl)c(Cl)c(-c2nnc(SCc3ccncc3Br)o2)c1` was 102%.

Source of the values: PubChem BioAssay (NCI).
